# From PubChem BioAssay (NCI)
# Compounds without any hit were thinned out: in the full panel of roughly 83,000, 20% have a hit.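 Percent growth is the endpoint: 0 to 100 indicates growth inhibition (40 means 60% inhibition), 0 means no net growth, and negative values indicate cell death.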 A number with no mark means an inactive call. Calls of active or inactive are those of the source.
# System: UACC-62 melanoma
# Assay: NCI-60 one-dose screen, 48 h (100 = growth as untreated, 0 = no growth, -100 = all killed)
# Conditions: 10 µM unless noted
# Description: Growth inhibition of the UACC-62 human tumor cell line is measured as a screen for anti-cancer activity. Cells are grown in 96 well plates and exposed to the test compound for 48 hours. Compounds are tested at a single concentration, which is 10^-5 M for most compounds. The reported endpoint is percent growth (GI% or GIPRCNT), where numbers from 0 - 100% represent growth inhibition, and numbers from -100% - 0 represent cell death. For example, a value of 40 represents 60% growth inhibition. A value of 0 means no net growth occurred over the course of the experiment. A value of -40 indicates 40% of cells at the beginning of the experiment died by the end of the experiment. A value of -100 means all cells are dead at the end of the experiment.
# NCI-60 Human Tumor Cell Lines Screen was performed using the standard one-dose NCI protocol, which is described in more detail at https://dtp.cancer.gov/discovery_development/nci-60/default.htm.
# Compounds with GIPRCNT values below 10 were considered active. Activity score was based on GIPRCNT using the following formula: […]
# Score is 0 for GIPRCNT values of 100 or above, 50 for GIPRCNT values of 0, and 100 for GIPRCNT values of -100.
row,SMILES,growth
1,Cc1ccc(C(=O)c2ccc(CC(=O)N=Nc3c(O)[nH]c4ccc(Br)cc34)n2C)cc1,94.6%
2,COc1ccc(NC(=O)Nc2ccc(OCCCCCC(=O)NO)cc2)cc1,89.4%
3,N#C/C(=C\C=C\c1ccc(-c2cc(Cl)ccc2Cl)o1)c1nc2ccccc2s1,83.1%
4,O=S(=O)(Oc1ccc(Br)cc1)c1ccc(Cl)cc1,98.6%
5,CCCCNC(=O)c1cc([N+](=O)[O-])cc(C2CCCCC2)c1O,20.3%
6,O=C(NNC(=O)c1nc2cc(F)ccc2n2cccc12)c1cnccn1,19.6%
7,COc1cccc(Nc2ncnc3cc(NC(=O)CCl)ccc23)c1,-67.5% (active)
8,Cc1ccc(Cl)cc1NC(=O)c1sc2nc3c(cc2c1N)C(=O)CCC3,53.1%
9,C=CCC(CCCC)(C(=O)OCC)C(=O)OCC,99.6%
10,C=C(CNCCc1ccc(O)cc1)[C@@H]1CC[C@]2(CO)CC[C@]3(C)[C@H](CC[C@@H]4[C@@]5(C)CCC(=O)C(C)(C)[C@@H]5CC[C@]43C)[C@@H]12,-29.5% (active)
11,O=S1(=O)C=C(c2ccccc2)C(c2ccccc2)=C1,5.7% (active)
12,COc1cc(/C=N/Nc2ccc(Br)cc2)cc(OC)c1OC,36.8%
13,O=C(Nc1ncc(Cc2cc(C(F)(F)F)ccc2Cl)s1)c1cccs1,46.1%
14,O=c1c2c3c(sc2n2c(-c4cc(-c5ccccc5)no4)nnc2n1Cc1ccccc1)CCCC3,80.7%
15,COc1ccc(Nc2ncccc2/C=C/C(=O)c2cc(OC)c(OC)c(OC)c2)cc1,-24% (active)
16,CCN1CCN(CC(=O)Nc2nc3ccc(NCc4ccc(F)cc4)cc3s2)CC1,87.4%
17,CC[N+]1(CC)CC[N+]2(CCCC(C)CC2)CC1 (stereo not given),100%
18,O=C(Oc1ccc(CCl)cc1)c1ccccc1,-76.9% (active)
19,O=S(=O)(NCCCNc1nccc(-c2c(-c3cccc(F)c3)nc3occn23)n1)c1ccc(F)cc1,26.5%
20,O=C(O)[C@@H](Cc1ccc2ccccc2c1)NC(=O)n1c2ccccc2c2ccccc21,18.3%

row,SMILES,growth
1,Nc1[nH]n2cc(-c3ccc(F)cc3)nc2c1N=Nc1ccc(S(N)(=O)=O)cc1,71.4%
2,COc1cccc(/C=N/NC(=O)c2ccccc2N2CCCC2)c1O,42.5%
3,COC(=O)c1c2c(n3ccccc13)C(=O)c1ccccc1C2=O,65.7%
4,O=C(CCCCCCN1CC(=O)N2[C@H](c3ccc(Br)cc3)c3[nH]c4ccccc4c3C[C@@H]2C1=O)NO,13.8%
5,C=C1C(=O)O[C@H]2[C@H]1CC/C(Cn1cc(CCC)nn1)=C\CC[C@@]1(C)O[C@@H]21,4.67% (active)
6,COc1cc(-c2nc3c(ncc4ccc(=O)n(-c5ccccc5)c43)s2)cc(OC)c1OC,78.7%
7,COc1cc(OC)c2sc(-c3ccc(-n4cncc4-c4cc(OC)c(OC)c(OC)c4)cc3)nc2c1,43.8%
8,O=P(O)(O)OCC1OC(n2cnc3c(NCc4ccco4)ncnc32)C(O)C1O (stereo not given),45.4%
9,COc1ccc(C(=O)/C=C/c2ccc(N3CCCCC3)cc2)cc1OC,75.3%
10,C/C(=N\O)[C@@H]1CC[C@]2(CO)CC[C@]3(C)[C@H](CC[C@@H]4[C@@]5(C)CCCNC(C)(C)[C@@H]5CC[C@]43C)[C@@H]12,90.5%
11,NC1=Nc2cc(OCCCCN3Cc4ccccc4C3)c(OCC3CC3)cc2C12CCCC2,50.5%
12,CCOC(=O)c1cc(C(=O)c2cc(OC)c(OC)c(OC)c2)n2ccccc12,37.8%
13,COc1cccc(CNc2c3ccccc3nc3ccccc23)c1,63.5%
14,NS(=O)(=O)c1ccc(-c2cc(-c3nnc(SCC(=O)Nc4ccc(C(=O)/C=C/c5ccc(Cl)cc5)cc4)n3-c3ccccc3)c3ccccc3n2)cc1,71%
15,CCOC(=O)c1c(C)nc2c(c1N)/C(=C/c1ccc(OC)cc1)C(=O)N2Cc1ccccc1,48.8%
16,CN1CCN(Cc2ccc(NC(=O)c3cncc(C#Cc4cnc5ccc(Cl)nn45)c3)cc2C(F)(F)F)CC1,-14.5% (active)
17,COc1ccccc1N(C(C)=O)C1=C(Cl)C(=O)c2ccccc2C1=O,-35.3% (active)
18,CCOC(=O)c1c(C)c2c(n1Cc1ccccc1)CSCC2=O,-35.4% [100 µM] (active)
19,Cc1ccc(-c2nc(N3CCNCC3)c3oc(-c4ccc(C)cc4)nc3n2)cc1,95.4%
20,O=C(CN1CCN(c2cc3c(cc2F)c(=O)c(C(=O)O)cn3C2CC2)CC1)N/N=C/c1ccco1,93.5%
